# Bioassay records as filed in PubChem.
# Shown are actives, neighbours in structure and some others; about 12% of the full set was active somewhere.
# HP1b binding inh = blocks HP1-beta chromodomain binding to methylated histone tails; P83916; AlphaScreen HP1-beta / biotin-H3K9me3 peptide binding; Potency, µM (doses to about 114 µM), actives largely listed as inhibitors; 0.56% of 390,000 active; also: nearly all actives have a fitted effect of over 70% in size
# Target sequence (P83916 whole entry, looked up): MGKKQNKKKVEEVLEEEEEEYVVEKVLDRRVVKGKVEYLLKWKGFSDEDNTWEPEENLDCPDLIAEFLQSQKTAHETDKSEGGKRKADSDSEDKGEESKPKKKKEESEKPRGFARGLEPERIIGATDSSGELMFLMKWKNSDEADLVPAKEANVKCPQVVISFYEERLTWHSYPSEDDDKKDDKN
#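 Compound inhibition of the preformed complex between 50 nM HP1-beta and 50 nM biotinylated H3K9me3 peptide was read by AlphaScreen. Buffer was PBS pH 7.4 with 0.01% Tween-20. Incubations ran 30 min at room temperature, with 10 ug/mL donor/acceptor beads.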
# Sfp inh = Sfp phosphopantetheinyl transferase inhibition; Biochemical Sfp PPTase activity, qHTS; Potency, µM, hits mostly inhibitors; 3.5% of 310,000 active; AID 1490;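 also: the enzyme is Sfp with the accession as filed and its product quenches rhodamine fluorescence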
#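 Reaction rates are the 30-min fluorescence difference (ex 525, em 598 nm) in wells containing 15 nM Sfp, 5 uM rhodamine-CoA and 12.5 uM BHQ-2-YbbR at pH 7.6 with 10 mM MgCl2.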
# G9a inh = G9a (human) methyltransferase inhibition; Q96KQ7; G9a H3K9 monomethylation, AlphaScreen, 2 h; Potency, µM (doses to about 102 µM), actives largely listed as inhibitors; 8.8% of 350,000 active; AID 504332; also: nearly all actives have a fitted effect of over 75% in size
# Target sequence (Q96KQ7 913-1193 limits assumed): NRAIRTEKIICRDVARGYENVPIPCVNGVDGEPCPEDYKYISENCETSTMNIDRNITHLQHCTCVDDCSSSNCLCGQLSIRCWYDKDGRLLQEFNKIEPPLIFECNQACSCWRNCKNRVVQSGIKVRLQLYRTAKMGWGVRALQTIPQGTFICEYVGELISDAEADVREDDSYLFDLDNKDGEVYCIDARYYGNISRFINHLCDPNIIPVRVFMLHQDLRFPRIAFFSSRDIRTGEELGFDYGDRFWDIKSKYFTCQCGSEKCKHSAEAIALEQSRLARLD
#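 Signal arises when biotinylated H3K9 peptide, once monomethylated, bridges streptavidin donor and antibody-captured acceptor beads. Enzyme at 20 nM was preincubated 15 min with test compounds; peptide 500 nM and SAM 20 uM then reacted for 2 h.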
# JMJD2A Tudor = JMJD2A Tudor domain (human) inhibition | AlphaScreen JMJD2A-Tudor / H3K4me3 peptide binding | 4.4% of 390,000 active | Potency, µM (series often up to 114 µM), hits mostly inhibitors | AID 504339 | O75164; also: nearly all actives have a fitted effect of over 50% in size
# L3MBTL1 block = blocks human L3MBTL1; Q9Y468; AlphaScreen L3MBTL1–H3K9me1 peptide binding; Potency, µM (highest dose often 57.1 µM), actives largely listed as inhibitors; 0.66% of 230,000 active; AID 485360; also: nearly all actives have a fitted effect of over 60% in size
#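 AlphaScreen proximity signal between nickel-chelate acceptor and streptavidin donor beads (final 10 ug/mL) reports binding of 50 nM L3MBTL1 to 75 nM biotin-H3 K9me1 peptide; complex incubated with compounds 30 min at room temperature; cefsulodin titration as control.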
# BAZ2B block = inhibitors of human BAZ2B bromodomain; Q9UIF8; AlphaScreen BAZ2B-H3K14Ac peptide displacement; Potency, µM (doses to about 114 µM), usual class: inhibitors; 4.4% of 360,000 active; also: nearly all actives have a fitted effect of over 60% in size
#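 Protein-peptide AlphaScreen: BAZ2B 50 nM, b-H3K14Ac 50 nM, 1x PBS pH 7.4 + 0.01% Tween-20. Preincubation 30 min RT; cpd 30 min RT (top 110 uM); beads 20 min RT, light-protected.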
# Numbers stand for hits; . = inactive; ? = inconclusive; / = not tested or not shown; ! = not confirmed by another sample; [ ] = another dose, or the depositor's remark. Calls follow the shape of the dose curve; as a rule, active = well fitted curve in the direction sought with a large enough effect; inconclusive = small, poorly fitted or top-dose-only effect, or another doubt; inactive = no such curve, though single readings can be large; an effect the other way counts as inactive or inconclusive.
SMILES,HP1b binding inh,Sfp inh,G9a inh,JMJD2A Tudor,L3MBTL1 block,BAZ2B block
COc1ccc(-c2cc(=O)c3c(O)cc(O)c(-c4cc(-c5cc(=O)c6c(O)cc(OC)cc6o5)ccc4OC)c3o2)cc1,/,.,/,/,/,/
COCCNC(=O)c1cc2n(n1)CCCN(Cc1ccc(C)cc1)C2=O,.,/,.,.,/,.
CCOC(=O)N1CCC(N2C(=O)c3ccc(C(=O)NCc4ccco4)cc3C2=O)CC1,.,.,71µM,.,.,.
COc1ccc(N2CCN(C(=O)CCNS(=O)(=O)c3ccc(C)cc3)CC2)cc1,.,.,50µM,.,/,.
NC(=O)c1cc2c3ccccc3ccn2c1-c1ccccc1,?,.,35µM,32µM,/,32µM
COc1ccccc1NC(=O)Cc1nnc(SCC(=O)NC2CCCCC2)n1C,.,.,.,.,/,.
CCSc1nc2c([nH]c3ccccc32)c(=O)n1CC,.,/,.,.,/,.
COc1ccc(-c2ccc(C(C)=O)cc2)cc1C1C2C=CCC(C)C2C(=O)N1Cc1ccccc1 (stereo not given),.,.,/,?,/,/
Cc1ccc(C=Nc2ccc(N(C)C)cc2)o1,?,?,1.3µM,45µM,?,/
COc1cccc(NC(=O)N2CCN(c3cccc(C)c3)C(C)C2)c1 (stereo not given),.,.,.,.,.,?
Cc1[nH]n(-c2ccccc2)c(=O)c1N=Nc1c(O)cc(S(=O)(=O)N(C)C)c2ccccc12,17.8µM,/,3.55µM,20µM,7.94µM,7.94µM
Cc1ccc(N2C(=O)C(CN3CCCCC3)C2c2ccccc2)cc1 (stereo not given),89.1µM,.,.,.,.,.
CCn1c(CCNC(=O)c2cccs2)n[nH]c1=S,.,.,?,?,.,.
Cc1ccccc1OCC(=O)NN1C(=O)C2C3C=CC(O3)C2C1=O (stereo not given),.,50µM,?,.,.[11.4 µM],.
Oc1ccccc1/C=N/NC1=NCCCCC1,.,.,/,.,.,.
Cc1ccc(O)c(N=Nc2nccs2)c1,?,/,?,35.5µM,?,10µM
S=c1[nH]nc(-c2cccc(Cl)c2)n1/N=C/c1ccco1,.,50µM,3.5µM,32µM,/,.
O=C(O)COc1ccccc1/C=C1\SC(=S)N(/N=C/c2ccccc2O)C1=O,.,?,.[2.33 µM],?,.,56µM
CN1CCN(/N=C/c2nc(-c3ccc(Cl)cc3)n3ccccc23)CC1,.,.,16µM,?,.,50µM
CC(C)c1ccc(NC2CCCN(C(=O)c3n[nH]c4c3CCC4)C2)cc1 (stereo not given),.,.,71µM,.,/,.
Cc1cc(OC(=O)C(C)(C)C)c([N+](=O)[O-])c(=O)[nH]1,.,.,1.4µM,.,/,.
CC(C)c1ccc(NC(=O)CS(=O)(=O)c2cccc3nsnc23)cc1,.,/,.,.,/,.
O=C(NNC(=O)C1CC1)c1cc(Br)c(Br)s1,.,/,/,.,.,/
CN(C)S(=O)(=O)c1cccc(NC(=O)COC(=O)/C=C/c2ccc(Br)o2)c1,?,?,45µM,.[11.4 µM],.,.
COc1cc(C(=O)NCCc2ccc(S(N)(=O)=O)cc2)ccc1OCc1c(C)noc1C,.,/,.[12.7 µM],.,.,.
SMILES,HP1b binding inh,Sfp inh,G9a inh,JMJD2A Tudor,L3MBTL1 block,BAZ2B block
Cc1noc(C)c1C(=O)Nc1nc2ccccc2s1,.,/,?,.,.,.
O=c1c2ccccc2nnn1CSc1nnc2sc3ccccc3n12,/,.,7.08µM,/,.,.
Fc1cccc(Cl)c1CNn1cn[nH]c1=S,.,.,8.91µM,50.1µM,.,.
O=C(COC(=O)C1C2CC3OC(=O)C1C3C2)Nc1cccc(Cl)c1 (stereo not given),.,.,.,.,/,.
CCOc1ccc(C(=O)NCC(=O)NCC(c2ccc(OC)cc2)N2CCOCC2)cc1OCC (stereo not given),.,/,.,.,.,.
CN(Cc1cccs1)C(=O)CN1CCN(S(=O)(=O)c2ccc3c(c2)OCCCO3)CC1,.,/,44.7µM,.,.,.
COc1cc(-c2csc(CCn3nc(C)cc3C)n2)cc(OC)c1OC,.,.,31.6µM,.,/,.
CC(C)OC(=O)c1c(NC(=O)c2cc3nc(-c4ccccc4)cc(C(F)(F)F)n3n2)sc2c1CCCC2,.,/,13µM,.,/,.
CC(C)COc1cccc(-c2cc(C(=O)Nc3ccon3)c3ccccc3n2)c1,.,.,.,.,/,.
O=C(O)c1ccc(N/N=C/c2cc3ccccc3nc2Cl)cc1,.,.,?,.,/,.
Cc1ccc(SCC(c2ccccc2)N2CCN(CCc3ccccc3)CCC2=O)cc1 (stereo not given),.,.,/,?,/,/
COc1ccc(NC(=O)CCCn2c(=O)c3cccn3c3ccccc32)c(OC)c1,.,/,.,.,/,.
c1cnc2c(OCc3cn4cccnc4n3)cccc2c1,.,.,3.16µM,?,/,?
c1ccc(-c2nc(-c3ccco3)n3ccccc23)cc1,.,7.1µM,?,.,.,?
CC1CCN(S(=O)(=O)c2ccc3nc(Nc4cccc(F)c4)ccc3c2)CC1,.,/,.,.,/,.
Oc1c(C(c2ccco2)N2CCOCC2)sc2ncnn12 (stereo not given),.,39.8µM,39.8µM,.,/,.
COc1ccccc1N1C(=O)[C@@H]2[C@H](C1=O)[C@H](C(=O)c1ccc(OC(C)=O)cc1)N1N=CC=C[C@@H]21,.,.,5µM,.,.,.
COc1ccc(CN(Cc2ccccc2)C(=O)c2ccc(OC)cc2O)cc1,/,/,/,.,/,/
Nc1cccc(-c2cn3ccsc3n2)c1,.,/,.,.,/,?
COc1cc(-c2nnc(NC(=O)c3ccco3)o2)cc(OC)c1OC,.,/,?,?,.,79.4µM
Cc1cc(OC(=O)c2ccc(Cl)cc2Cl)c([N+](=O)[O-])c(=O)[nH]1,.,.,79µM,.,.,.
O=c1[nH]c2ccc(NS(=O)(=O)c3ccc(Cl)cc3)cc2[nH]1,.,.,56.2µM,.,.,.
COc1ccc(NC(=O)CSC2=Nc3ccccc3N=C(c3ccc(F)cc3)C2)cc1OC,.,/,.,.,/,.
COc1cc(/C=C2\SC(=Nc3ccccc3)N(CCc3c[nH]c4ccccc34)C2=O)ccc1OC(C)C(=O)O (stereo not given),?,.,6.31µM,56.2µM,.,44.7µM
CCOc1ccc(-c2nonc2NC(=O)c2ccc(C)cc2)cc1OCC,.,/,.,.,/,.
COc1ccc(C(=O)c2c(C)oc3ccc(O)c(CN4CCOCC4)c23)cc1,.,56µM,45µM,.,/,.
CCN(CC)CCOc1cc2c(nn1)Oc1ccccc1N2C,.,.,50.1µM,?,.,?
COc1ccc(CCNC(=O)c2ccc3c(c2)NC(=O)C(CSCc2cc(C)ccc2C)N3)cc1OC (stereo not given),/,45µM,1.8µM,/,/,.
Nc1nc(-c2ccc(Br)s2)c(Br)s1,.,35.5µM,?,?,.,39.8µM
O=C(c1ccc(S(=O)(=O)N2CCCC2)cc1)N1CCCCC1,.,/,.,.,.,.
